Rows were chosen to be rich in hits. Some 19% of all compounds tested hit in one or more screens of this group.
HT1080-NT tox: kills 2HG-producing HT-1080-NT fibrosarcoma cells; HT-1080-NT fibrosarcoma viability, CellTiter-Glo ATP luminescence, 48 h; Potency, µM (doses to about 46.1 µM), for the others: at the highest dose activity, negative = less viability, hits mostly cytotoxic; 1.6% of 360,000 active;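 further: NT is the 2HG producing partner of a matched IDH1 knockdown line; 0% = DMSO-treated cells and -100% = media-only wells without cells; nearly all actives have a fitted effect of over 55% in size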
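Read-out is CellTiter-Glo luminescence after 10 minutes at room temperature, following 48 hours' compound treatment of HT-1080-NT cells (750 cells/well, RPMI, 5% FBS, 37 degrees C).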
TDP1 cell noCPT: qHTS for Inhibitors of human tyrosyl-DNA phosphodiesterase 1 (TDP1): qHTS in cells in absence of CPT | DT40 Tdp1-/- hTDP1 cells, no CPT, ATP luminescence, 48 h | Potency, µM (doses to about 46.2 µM), for inactives: at the highest dose activity change, negative = growth inhibition, actives largely listed as inhibitors | 15% of 420,000 active; further: nearly all actives have a fitted effect of over 55% in size
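Compound effects on proliferation are scored in DT40 Tdp1-/-;hTDP1 cells in the absence of CPT. ATP levels (CellTiter-Glo luminescence) are recorded after a ≥48 hr, 37 °C incubation.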
KB-3-1 tox: kills parental KB-3-1 adenocarcinoma cells; AID 1347075; 1.4% of 400,000 active; Potency, µM (doses to about 46.1 µM), usual class: cytotoxic; KB-3-1 viability, CellTiter-Glo ATP luminescence, 72 h; further: nearly all actives have a fitted effect of over 60% in size
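KB-3-1 parental drug-naive adenocarcinoma cells in DMEM/10% FBS, incubated 72 h at 37 C with pin-transferred compounds across a concentration series. Viability by CellTiter-Glo luminescence; concentration-response curves fitted after normalization.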
DT40 TDP1 CPT: DT40-hTDP1 cell growth loss with CPT | 12% of 420,000 active | Potency, µM (highest dose often 46.2 µM), without a hit: at the highest dose activity change, negative = growth inhibition, usual class: inhibitors | chicken DT40 Tdp1-/-;hTDP1 cells + 20 nM CPT, ATP luminescence, 48 h; further: nearly all actives have a fitted effect of over 55% in size
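Chicken DT40 Tdp1-/- cells stably complemented with human TDP1 were seeded at 400 cells/well in medium containing 20 nM camptothecin, exposed to pin-transferred compounds, and grown at 37 °C for at least 48 hr. Viability was read as ATP luminescence.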
HT1080 IDH1KD tx: kills HT-1080 cells with IDH1 knockdown | Potency, µM (top dose mostly 46.1 µM), for inactives: at the top dose activity, negative = toxicity, actives largely listed as cytotoxic | HT-1080 IDH1 knockdown viability, ATP luminescence, 48 h | 2% of 360,000 active;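 further: 0% = DMSO wells and -100% = cell-free medium wells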
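HT-1080-IDH1KD cells (IDH1 knocked down), 750/well in RPMI with 5% FBS, treated with compound 48 h at 37 degrees C. Viability by CellTiter-Glo luminescence, normalised to DMSO and no-cell wells; concentration-response curves classed.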
KB-V1 MDR tox: kills drug-selected multidrug resistant KB-V1 cells. KB-V1 MDR cells viability, CellTiter-Glo, 72 h. Potency, µM (top dose mostly 46.1 µM), usual class: cytotoxic. AID 1347076. 3.4% of 400,000 active; further: nearly all actives have a fitted effect of over 60% in size
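Cytotoxicity via CellTiter-Glo luminescence after 72 h compound exposure at 37 degrees C. Cells: drug-selected KB-V1 line, DMEM phenol-red free plus 10% FBS. Compounds tested at multiple concentrations; normalized data fitted to concentration-effect curves.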
Numbers without * were called inactive; i = inactive; ? = inconclusive; · = no result given. The call rests on the fitted dose curve; in most records, active means well fitted curve in the direction sought with a large enough effect; inconclusive means small, poorly fitted or top-dose-only effect, or another doubt; inactive means no such curve, though single readings can be large; an effect the other way counts as inactive or inconclusive. Unless noted, on the % scale 0 is the no-effect control and ±100 the full control effect; potency means the concentration at half of the fitted maximal effect.

SMILES | HT1080-NT tox | TDP1 cell noCPT | KB-3-1 tox | DT40 TDP1 CPT | HT1080 IDH1KD tx | KB-V1 MDR tox
O=C(Cc1ccc(S(=O)(=O)N2CCCC2)s1)N1CCN(c2ccccc2)CC1 | 13% | -24% | i | 3% | -1% | ?
Cc1ccc2c(c1C)-c1c(ccc(C)c1C)C(=O)C2=O | 5.8µM* | 1µM* | 3.3µM* | 0.92µM* | 10µM* | 0.65µM*
COc1ccc(C2=C(C)C(=O)N(Cc3ccc(C(=O)Nc4cc(C)ccc4C)cc3)S2(=O)=O)cc1 | · | 10µM* | i | 18µM* | · | i
Cc1cc(C)c(NC(=O)CSc2ccc(-c3sc(-c4ccccc4)nc3C)nn2)c(C)c1 | · | 15µM* | i | 23µM* | · | i
COc1ccc(-c2cn3cc([N+](=O)[O-])ccc3n2)cc1OC | 14% | ? | i | ? | 7% | i
CN(NC1OC(=O)c2ccccc21)c1ccccc1[N+](=O)[O-] (stereo unspecified) | 19% | -5% | i | 9% | 6% | i
O=C1CNC(=O)/C(=C/c2ccco2)N1 | -11% | -9% | ? | 33% | 0% | i
NC(c1csc(Nc2cc(NCc3ccco3)ncn2)n1)c1ccccc1Cl (stereo unspecified) | ? | 15µM* | i | 21µM* | -14% | i
Cc1cc(O)c(C(c2cccc(Cl)c2)N2CCN(c3ccccc3)CC2)c(=O)n1Cc1ccco1 (stereo unspecified) | · | ? | i | ? | · | i
O=C(Nc1ccc(Nc2ccccc2)cc1)C1CC1 | 6% | 6.5µM* | i | 7.3µM* | -10% | i
COc1ccc(NC(=O)Cn2c([N+](=O)[O-])cnc2C)c(OC)c1 | 1% | -27% | i | -12% | 1% | i
CN(CC(=O)N(C)CC(=O)Nc1c(Cl)cccc1Cl)Cc1ccc(Br)s1 | -4% | ? | i | -28% | 3% | i
O=C(NCCCc1nc2ccccc2n1CCOc1ccccc1)C1CCCCC1 | · | -26% | i | -28% | · | i
CC(C)[C@H](NC(=O)NCc1ccc(F)cc1)C(=O)O | 7% | -4% | i | 4% | 5% | i
O=C1c2cccc3cccc(c23)C(=O)N1CCCN(C(=O)c1cccs1)c1cccc(F)c1 | -1% | 16µM* | i | ? | -13% | ?
Cc1cc(C)c(-c2csc(-c3cc4ccccc4oc3=O)n2)cc1C | · | ? | i | -27% | · | i
Cc1ccc(S(=O)(=O)NCc2ccccc2)cc1C(=O)NCc1ccncc1 | 4% | -6% | i | 5% | 6% | i
CCOC(=O)c1cc(OC(=O)c2ccc(C)cc2)n(-c2ccccc2)n1 | · | · | i | · | · | i
COc1ccc(-c2cc3nc(C)c(CCC(=O)N4CCN(c5ccc(F)cc5)CC4)c(C)n3n2)c(OC)c1 | · | 16µM* | i | 23µM* | · | i
COc1ccc(N2CCN(C(=O)Cn3cnc4c(cnn4-c4ccccc4)c3=O)CC2)cc1 | 12% | 1% | i | -12% | -1% | ?
O=c1c(-c2nnc(SCc3ccc(Cl)cc3)o2)cccn1Cc1ccccc1 | ? | -21% | i | ? | ? | 4.6µM*
Cc1ccc2nc(-c3ccc(NC(=O)CSc4nccc(=O)[nH]4)cc3)sc2c1 | -7% | 6% | i | 1% | -20% | i
O=C(Nc1ccc(-c2nc3ccccc3[nH]2)cc1)c1ccc(C(F)(F)F)cc1 | · | · | i | · | · | i
Cc1sc(NC(=O)c2ccccc2F)c(CN2CCCCC2)c1C | 4% | 23µM* | ? | 21µM* | 4% | ?
Cc1cc(C(=O)N2CCCC(CO)(Cc3ccc(F)cc3)C2)c(C)o1 (stereo unspecified) | 9% | 23µM* | i | 23µM* | 12% | ?
SMILES | HT1080-NT tox | TDP1 cell noCPT | KB-3-1 tox | DT40 TDP1 CPT | HT1080 IDH1KD tx | KB-V1 MDR tox
O=C(C1CC=CCC1)N1CCC(CO)(Cc2ccc(Cl)cc2)CC1 (stereo unspecified) | -20% | ? | ? | ? | 2% | 12µM*
COC(=O)c1scc(-c2ccc(C)cc2)c1S(=O)(=O)Nc1cc(Cl)ccc1C | · | ? | i | ? | · | i
COc1ccc(NC(=O)N(Cc2nnc3n2CCCCC3)c2ccc(OC)c(Cl)c2)cc1 | · | -2% | ? | 1% | · | i
O=C(Nc1ccccc1)Nc1ccc(Nc2ccccc2)cc1 | -16% | 7.3µM* | i | ? | -2% | i
C[C@@H]1CCCCO[C@H](CN(C)C(=O)Nc2ccc3c(c2)OCO3)[C@@H](C)CN([C@H](C)CO)C(=O)c2cc(NS(=O)(=O)c3ccc(F)cc3)ccc2O1 | -12% | 21µM* | ? | ? | -3% | i
CCOCCCNC(=S)N1CCN(c2nc(-c3ccc(F)cc3)cs2)CC1 | 21µM* | ? | ? | ? | ? | ?
CCOc1ccc(-c2[nH]ncc2-c2ccc(Cl)cc2)c(O)c1 | -14% | ? | i | 16µM* | 0% | i
O=C(CNC(=O)C(c1ccccc1)c1ccccc1)OCC(=O)c1cccc2ccccc12 | · | 20µM* | i | ? | · | i
Cc1cc(NC(=O)CSc2nnnn2-c2ccc(C)c(Cl)c2)no1 | -2% | -6% | i | -19% | -1% | i
Cc1cccc(N2CCN(S(=O)(=O)c3cn(C)c(C)n3)CC2)c1C | · | -24% | i | -21% | · | ?

Screens: PubChem, National Center for Advancing Translational Sciences (NCATS)
